Experiment [1] is described as follows: qHTS assay to identify small molecule antagonists of the thyroid receptor (TR) signaling pathway - cell viability counter screen (AID 743064). Note: nearly all actives have a fitted effect of over 50% in size. Note: potency is the fitted concentration of half-maximal effect. Particulars: GH3.TRE-Luc viability, CellTiter-Fluor, 24 h; series mostly up to 70.3 µM. The procedure, abridged:
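Fluorescence from CellTiter-Fluor, added after 23.5 h exposure at 37 °C, reported viability of GH3.TRE-Luc cells co-treated with compound and 1 nM T3. Measured in the same wells as the luciferase TR readout.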

Experiment [2] can be described thus: qHTS assay to identify small molecule antagonists of the thyroid receptor (TR) signaling pathway (AID 743065). Note: nearly all actives have a fitted effect of over 55% in size. Note: potency is the fitted concentration of half-maximal effect. Particulars: GH3.TRE-Luc, T3-stimulated luciferase inhibition, 23.5 h; series mostly up to 70.3 µM. The procedure, abridged:
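Antagonism measured as loss of luciferase signal in GH3 cells stably carrying a TRE-luciferase reporter, co-treated with compound and T3 (1 nM final) for 23.5 h at 37 C. Viability was read in the same well by CellTiter-Fluor.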
On the technique in general: qHTS replaces the single test concentration by a dilution series.

Experiment [3] relates to thyroid hormone receptor (rat, GH3 cells). The experiment is described as follows: qHTS assay to identify small molecule agonists of the thyroid receptor (TR) signaling pathway (AID 743066; calls by dose curve). The settings on record: GH3.TRE-Luc cells, TR agonist luciferase, 24 h; series mostly up to 83.9 µM.
Experiment [4] can be described thus: qHTS assay to identify small molecule antagonists of the estrogen receptor alpha (ER-alpha) signaling pathway - cell viability counter screen (AID 743074; calls by dose curve;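 note: HEK293 cells carrying ER-alpha-UAS-bla reporter stimulated with 17beta-estradiol; nearly all actives have a fitted effect of over 45% in size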; note: potency is the fitted concentration of half-maximal effect). Particulars: ERalpha-bla HEK293 viability, CellTiter-Glo luminescence, 18 h; series mostly up to 69.4 µM.
Experiment [5] is described as follows: qHTS assay to identify small molecule antagonists of the estrogen receptor alpha (ER-alpha) signaling pathway using the BG1 cell line - cell viability counter screen (AID 743081).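 Note: compound given together with 17beta-estradiol as the ER stimulus; nearly all actives have a fitted effect of over 45% in size.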 Note: potency is the fitted concentration of half-maximal effect. Particulars: BG1Luc4E2 viability, CellTiter-Fluor, 22 h; series mostly up to 70.3 µM.
A further experiment concerns the target Aromatase (Homo sapiens) (UniProt P11511). The experiment is described as follows: qHTS assay to identify aromatase inhibitors (AID 743083). Note: nearly all actives have a fitted effect of over 55% in size. Note: potency is the fitted concentration of half-maximal effect. The settings on record: MCF-7 aro ERE, testosterone-driven ERE luciferase, 24 h; series mostly up to 70.3 µM.
The target of experiment [6] is Estrogen receptor (Homo sapiens) (UniProt P03372). The experiment is described as follows: qHTS assay to identify small molecule antagonists of the estrogen receptor alpha (ER-alpha) signaling pathway (AID 743069; active = well fitted curve in the direction sought with a large enough effect in the signal ratio in the repeat runs, not every such curve was filed as active; inconclusive = weak or mixed curves, or effect the other way; inactive = no such curve, though single readings can be large or run the other way; the % refers to the signal ratio; note: potency is the fitted concentration of half-maximal effect). The settings on record: HEK293 ER-alpha-UAS-bla, beta-lactamase ratio, antagonist mode; series mostly up to 69.4 µM. In short, it runs like this:
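Compound effects are measured against 17beta-estradiol stimulation in HEK293 cells with a UAS-controlled beta-lactamase reporter for ER-alpha. Exposure lasts 18 hr at 37C; LiveBLAzer B/G FRET substrate follows for 2 hr at room temperature.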

The target is the same in experiment [7]. The experiment is described as follows: qHTS assay to identify small molecule agonists of the estrogen receptor alpha (ER-alpha) signaling pathway using the BG1 cell line (AID 743079). Note: nearly all actives have a fitted effect of over 20% in size. Note: potency is the fitted concentration of half-maximal effect. The settings on record: BG1Luc4E2 cells, ERE-luciferase agonist, 22 h; activation: at 70.3 µM (top of the series).
A short description of experiment [8]: qHTS assay to identify small molecule antagonists of the estrogen receptor alpha (ER-alpha) signaling pathway using the BG1 cell line (AID 743080; calls by dose curve;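 note: BG1 cells stimulated with 17beta-estradiol alongside compound; nearly all actives have a fitted effect of over 25% in size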). Particulars: BG1Luc4E2 ERE-luciferase antagonist mode, luminescence; series mostly up to 70.3 µM. In short, it runs like this:
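BG1-Luc-4E2 cells (endogenous full-length ER-alpha, 4xERE luciferase) hormone-starved 5 days in charcoal-stripped FBS, plated 4,000/well for 24 h, then compound plus 17beta-estradiol for 21.5 h at 37 C; ONE-Glo luminescence read.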

Experiment [9] concerns the target Estrogen receptor (Homo sapiens) (UniProt P03372). The experiment is described as follows: qHTS assay to identify small molecule agonists of the estrogen receptor alpha (ER-alpha) signaling pathway (AID 743075; calls by dose curve). The settings on record: HEK293 ER-alpha-UAS-bla, beta-lactamase FRET ratio, 18 h; series mostly up to 70.1 µM.

The source made the active and inactive calls. Unless noted, calls come from the whole dose curve; as a rule, active = well fitted curve in the direction sought with a large enough effect in the repeat runs; inconclusive = weak or mixed curves; inactive = no such curve, though single readings can be large; an effect the other way counts as inactive or inconclusive.

The text below walks through data of PubChem BioAssay (Tox21).

Chain of Estrogen receptor (Homo sapiens) (P03372 whole entry, looked up): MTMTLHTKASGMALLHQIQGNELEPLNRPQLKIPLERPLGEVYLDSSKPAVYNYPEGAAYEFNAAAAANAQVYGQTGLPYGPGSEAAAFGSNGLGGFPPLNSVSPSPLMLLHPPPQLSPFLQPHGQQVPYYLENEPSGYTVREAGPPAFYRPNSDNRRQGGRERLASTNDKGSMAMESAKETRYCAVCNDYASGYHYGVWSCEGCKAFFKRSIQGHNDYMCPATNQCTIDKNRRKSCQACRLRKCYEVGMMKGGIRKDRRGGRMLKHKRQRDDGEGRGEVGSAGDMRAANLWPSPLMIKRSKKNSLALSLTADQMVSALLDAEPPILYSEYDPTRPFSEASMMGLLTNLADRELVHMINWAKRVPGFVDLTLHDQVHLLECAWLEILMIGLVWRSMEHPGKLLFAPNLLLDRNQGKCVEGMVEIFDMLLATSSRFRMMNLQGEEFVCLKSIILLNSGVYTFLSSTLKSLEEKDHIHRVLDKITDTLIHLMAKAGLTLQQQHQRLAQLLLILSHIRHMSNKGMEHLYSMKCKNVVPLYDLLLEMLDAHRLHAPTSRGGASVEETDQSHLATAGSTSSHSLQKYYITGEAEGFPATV
Chain of Aromatase (Homo sapiens) (P11511 whole entry, looked up): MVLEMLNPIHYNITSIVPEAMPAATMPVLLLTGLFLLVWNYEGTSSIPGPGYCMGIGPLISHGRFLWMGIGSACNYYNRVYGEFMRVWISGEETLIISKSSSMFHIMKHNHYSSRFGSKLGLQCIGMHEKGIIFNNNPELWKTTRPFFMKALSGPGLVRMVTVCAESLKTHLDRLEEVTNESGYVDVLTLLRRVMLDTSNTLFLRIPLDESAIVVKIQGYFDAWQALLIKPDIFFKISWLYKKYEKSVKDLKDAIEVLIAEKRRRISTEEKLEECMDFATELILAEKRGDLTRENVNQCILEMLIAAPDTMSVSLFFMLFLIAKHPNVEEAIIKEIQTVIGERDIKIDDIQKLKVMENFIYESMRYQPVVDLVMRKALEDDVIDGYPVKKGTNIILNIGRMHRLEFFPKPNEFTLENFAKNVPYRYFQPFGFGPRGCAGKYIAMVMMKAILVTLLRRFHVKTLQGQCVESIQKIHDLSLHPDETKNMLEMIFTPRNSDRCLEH

Turning to `CC(=O)Nc1c(I)c(C(=O)O)c(I)c(N(C)C(C)=O)c1I`, the Potency result (in [1]; in experiment [2]; in experiment [3]; in [4]; in [5]; in the experiment with Aromatase (Homo sapiens)) was “inactive” throughout.

Take `C[C@@H](O)[C@H]1C(=O)N2C(C(=O)[O-])=C(SC3Cn4cnc[n+]4C3)[C@H](C)[C@H]12` (stereo partly specified): the Potency result (in experiment [1]; in [2]; in [3]; in experiment [4]; in experiment [5]; with Aromatase (Homo sapiens)) was “inactive” each time.

As to `CCOC(=O)C1=C[C@@H](OC(CC)CC)[C@H](NC(C)=O)[C@@H](N)C1`, the Potency entry (in experiment [1]; in experiment [2]; in experiment [3]; in experiment [4]; in the experiment with Aromatase (Homo sapiens)) was “inactive” each time.

Consider `C=C1/C(=C\C=C2/CCC[C@]3(C)[C@@H]([C@H](C)OCCC(C)(C)O)CC[C@@H]23)C[C@@H](O)C[C@@H]1O`, for which the Potency entry (in experiment [1]; in experiment [3]; in experiment [4]; in the experiment with Aromatase (Homo sapiens)) was “inactive” throughout. Moreover, the Potency in experiment [2] is 37.6 µM (active).

Take `O=C(/C=C/c1cccc(F)c1)NC1CC1`: the Potency result (in experiment [1]; in [2]; in [3]; in experiment [4]; in [5]; with Aromatase (Homo sapiens)) was “inactive” each time.

In the case of `CCC(C)C(C(=O)OCC[N+](C)(CC)CC)c1ccccc1` (stereo unspecified), the Potency entry (in [1]; in experiment [2]; in experiment [3]; in experiment [4]; in [5]; in the experiment with Aromatase (Homo sapiens)) was “inactive” throughout.

Turning to `CCCCCCCCCCCCCCCCCCCCCCO`, the Potency entry (in experiment [1]; in experiment [2]; in experiment [3]; in experiment [4]; in experiment [5]; with Aromatase (Homo sapiens)) was “inactive” throughout.

For `CO[C@@]1(NC(=O)C2SC(=C(C(N)=O)C(=O)O)S2)C(=O)N2C(C(=O)O)=C(CSc3nnnn3C)CS[C@@H]21` (stereo partly specified), the Potency result (in [1]; in experiment [2]; in experiment [3]; in experiment [4]; in experiment [5]; with Aromatase (Homo sapiens)) was “inactive” throughout.

For the compound `O=C(NNCNNC(=O)c1ccncc1)c1ccncc1`, the Potency entry (in [1]; in experiment [2]; in [3]; in [4]; in experiment [5]; with Aromatase (Homo sapiens)) was “inactive” each time.

`C[C@H]1C[C@@H]2[C@H]([C@@H](O)C[C@@]3(C)[C@H]2CC[C@]3(O)C(=O)COC(=O)CCC(=O)O)[C@@]2(C)C=CC(=O)C=C12`: the Potency result (in experiment [1]; in experiment [2]; in [3]; in experiment [5]; in the experiment with Aromatase (Homo sapiens)) was “inactive” in each case. In addition, the Potency in experiment [4] was 10.7 µM (active).

`C[C@@H]1CCC2[C@@H](C)[C@@H](O)O[C@@H]3O[C@@]4(C)CC[C@@H]1[C@@]23OO4` (stereo partly specified): the Potency was 2.11 µM (active) in experiment [1], 0.75 µM (active) in experiment [2] and 9.52 µM [inconclusive] (active) in experiment [6]. In addition, the Potency entry in experiment [4], in experiment [7] and in [8] was “inactive” in each case.

With `C=C1C(=O)O[C@H]2[C@H]1CC/C(C)=C\CC[C@@]1(C)O[C@@H]21`, the Potency was 8.41 µM (active) in [1], 7.5 µM (active) in experiment [2] and 21.1 µM (active) with Aromatase (Homo sapiens). The Potency result in [6], in experiment [4], in experiment [8] and in experiment [5] was “inactive” in each case.

On to `O=c1[nH]cnc2[nH]cc(CN3CCCCC3)c12`, for which the Potency result in [1], in [2], in [3], in [9], in experiment [7] and in [8] was “inactive” throughout. The Potency result in experiment [5] is “inactive”.

In the case of `CO[C@H]1C[C@@H]2CC[C@@H](C)[C@@](O)(O2)C(=O)C(=O)N2CCCC[C@H]2C(=O)O[C@H]([C@H](C)C[C@@H]2CC[C@@H](OCCO)[C@H](OC)C2)CC(=O)[C@H](C)/C=C(\C)[C@@H](O)[C@@H](OC)C(=O)[C@H](C)C[C@H](C)/C=C/C=C/C=C/1C`, the Potency was 3.76 µM (active) in experiment [1], 0.0027 µM (active) in [2] and 21.1 µM (active) in experiment [5]. In addition, the Potency result in [3] and in experiment [7] was “inactive” each time.

For `S=C1SCN(Cc2ccccc2)CN1Cc1ccccc1`, the Potency was 18.8 µM (active) in experiment [1], 18.8 µM (active) in [2] and 26.6 µM (active) in [7]. Besides, the Potency entry (in experiment [6]; in experiment [4]; in experiment [9]; in experiment [5]; with Aromatase (Homo sapiens)) was “inactive” throughout.

For the compound `O=C(O)C1CCCN1` (stereo unspecified), the Potency result (in experiment [1]; in [2]; in experiment [3]; in [5]; in the experiment with Aromatase (Homo sapiens)) was “inactive” in each case.

For `CCOc1ccc(N=C(C)Nc2ccc(OCC)cc2)cc1`, the Potency result in experiment [1], in [2], in [3], in experiment [9], in experiment [7] and in experiment [8] was “inactive” in each case. The Potency entry with Aromatase (Homo sapiens) was “inactive”.

As for `CN1CCCC(CN2c3ccccc3Sc3ccccc32)C1` (stereo unspecified), the Potency in [1] is 11.9 µM (active); in experiment [2], 11.9 µM (active); in [6] it was 19 µM [inhibitor] (active). The Potency entry in experiment [4], in [9], in experiment [7], in experiment [8] and in experiment [5] was “inactive” each time.
